Source: PubChem
BAZ2B block = inhibitors of human BAZ2B bromodomain. Q9UIF8. AlphaScreen BAZ2B-H3K14Ac peptide displacement. Potency, µM (highest dose often 114 µM), for inactives: top-dose activity change, negative = inhibition, hits mostly inhibitors. 4.4% of 360,000 active. AID 504333; further: on the % scale 0 is the no-effect control and ±100 the full control effect; nearly all actives have a fitted effect of over 60% in size
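In this displacement format the biotinylated H3(5-23) peptide acetylated at Lys14 serves as ligand at 50 nM, with BAZ2B at 50 nM in PBS pH 7.4 containing 0.01% Tween-20. Donor and acceptor beads are 10 ug/mL final.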
G9a inh = inhibitors of human histone lysine methyltransferase G9a | Q96KQ7 | G9a H3K9 monomethylation, AlphaScreen, 2 h | Potency, µM (highest dose often 102 µM), inactives show top-dose activity, negative = inhibition, actives largely listed as inhibitors | 8.8% of 350,000 active; further: on the % scale 0 is the no-effect control and ±100 the full control effect; nearly all actives have a fitted effect of over 75% in size
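G9a (20 nM) was preincubated 15 min with compound, then reacted 2 h at room temperature with 500 nM biotin-H3K9 peptide and 20 µM SAM. Monomethyl-H3K9 detected by AlphaScreen using anti-H3K9me1 antibody.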
HP1b binding inh = HP1-beta chromodomain-methylated histone interaction inhibition. Potency, µM (highest dose often 114 µM), for the others: top-dose activity change, negative = inhibition, hits mostly inhibitors. 0.56% of 390,000 active. P83916. AlphaScreen HP1-beta / biotin-H3K9me3 peptide binding. AID 540317; further: nearly all actives have a fitted effect of over 70% in size
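Compound inhibition of the preformed complex between 50 nM HP1-beta and 50 nM biotinylated H3K9me3 peptide was read by AlphaScreen. Buffer was PBS pH 7.4 with 0.01% Tween-20. Incubations ran 30 min at room temperature, with 10 ug/mL donor/acceptor beads.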
L3MBTL1 inh = blocks human L3MBTL1 | 0.66% of 230,000 active | Q9Y468 | AlphaScreen L3MBTL1–H3K9me1 peptide binding | Potency, µM (highest dose often 57.1 µM), inactives show top-dose activity, negative = inhibition, most hits filed as inhibitors; further: on the % scale 0 is the no-effect control and ±100 the full control effect; nearly all actives have a fitted effect of over 60% in size
Target sequence (Q9Y468 whole entry, looked up): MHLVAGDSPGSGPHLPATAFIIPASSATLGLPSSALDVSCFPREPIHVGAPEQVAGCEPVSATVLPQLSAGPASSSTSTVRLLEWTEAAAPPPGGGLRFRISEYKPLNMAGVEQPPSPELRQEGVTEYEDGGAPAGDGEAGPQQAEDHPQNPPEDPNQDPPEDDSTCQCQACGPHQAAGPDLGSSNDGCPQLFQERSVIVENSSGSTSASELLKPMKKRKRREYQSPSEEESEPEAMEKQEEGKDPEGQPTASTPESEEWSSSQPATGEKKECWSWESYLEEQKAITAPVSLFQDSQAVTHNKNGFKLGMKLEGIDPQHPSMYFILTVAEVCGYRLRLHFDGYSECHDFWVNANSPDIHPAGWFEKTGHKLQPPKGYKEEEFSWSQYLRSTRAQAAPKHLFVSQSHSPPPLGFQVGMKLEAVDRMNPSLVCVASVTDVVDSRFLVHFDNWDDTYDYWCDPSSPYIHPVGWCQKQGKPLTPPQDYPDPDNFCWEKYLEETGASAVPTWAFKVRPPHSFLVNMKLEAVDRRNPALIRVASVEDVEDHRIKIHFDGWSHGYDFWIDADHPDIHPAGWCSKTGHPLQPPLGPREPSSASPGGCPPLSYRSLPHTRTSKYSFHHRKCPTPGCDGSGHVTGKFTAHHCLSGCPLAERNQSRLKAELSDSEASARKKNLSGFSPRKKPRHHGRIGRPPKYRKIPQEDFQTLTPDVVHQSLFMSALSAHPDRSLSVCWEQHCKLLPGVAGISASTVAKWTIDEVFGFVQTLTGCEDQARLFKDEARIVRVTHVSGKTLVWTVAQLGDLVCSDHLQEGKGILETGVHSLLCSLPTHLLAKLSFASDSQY
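AlphaScreen assay: L3MBTL1 (50 nM final) was preincubated 30 min at room temperature with biotinylated H3(1-15)K9me1 peptide (75 nM final), then 30 min with library compounds; streptavidin donor and nickel chelate acceptor beads (10 ug/mL final) added, 30 min dark.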
JMJD2A Tudor inh = blocks the human JMJD2A Tudor domain | Potency, µM (titrated, usually from 114 µM), without a hit: at the top dose activity change, negative = inhibition, usual class: inhibitors | O75164 | AID 504339 | 4.4% of 390,000 active | AlphaScreen JMJD2A-Tudor / H3K4me3 peptide binding; further: on the % scale 0 is the no-effect control and ±100 the full control effect; nearly all actives have a fitted effect of over 50% in size
Sfp inh = Sfp phosphopantetheinyl transferase inhibition; Q9F4F7; Biochemical Sfp PPTase activity, qHTS; Potency, µM, inactives show largest response in the series, negative = inhibition, usual class: inhibitors; 3.5% of 310,000 active; AID 1490;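 further: the enzyme is Sfp with the accession as filed and its product quenches rhodamine fluorescence; 0% = enzyme reaction without inhibitor and -100% = no enzyme wells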
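Compounds were incubated with enzyme (final 15 nM) for 15 min at room temperature before substrate addition started the reaction. Fluorescence at 525 nm excitation, 598 nm emission was recorded immediately and after 30 minutes.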
The depositor's hits bear a star; u = inconclusive; x = no result given; ! = a repeat was not active; [ ] = dose if it differs, or a comment. A selection: hits, their analogues and other compounds. The true share with any hit is near 12%. The call rests on the fitted dose curve; in most records, active means well fitted curve in the direction sought with a large enough effect; inconclusive means small, poorly fitted or top-dose-only effect, or another doubt; inactive means no such curve, though single readings can be large; an effect the other way counts as inactive or inconclusive. Potency means the concentration at half of the fitted maximal effect.

SMILES | BAZ2B block | G9a inh | HP1b binding inh | L3MBTL1 inh | JMJD2A Tudor inh | Sfp inh
C[C@@H]1O[C@@H](O[C@H]2C[C@@H](O)[C@]3(CO)[C@H]4[C@H](O)C[C@]5(C)[C@@H]([C@@H]6COC(=O)C6)CC[C@]5(O)[C@@H]4CC[C@]3(O)C2)[C@H](O)[C@H](O)[C@H]1O | x | 23%[12.7 µM] | x | x | x | x
O=[N+]([O-])c1ccc(C(c2ccc([N+](=O)[O-])cc2)c2ccc([N+](=O)[O-])cc2)cc1 | x | x | -20%[57 µM] | x | u | x
O[C@@H]1[C@@H]2O[P@@](O)(=S)OC[C@H]2O[C@H]1n1cnc2cc(Cl)c(Cl)cc21 | x | x | x | x | x | 0%
Cc1ccc(S(=O)(=O)N(CC(=O)NCCSc2ccc(Cl)cc2)c2ccccc2C)cc1 | -17% | 14%[59 µM] | 52% | x | 2% | x
COC(=O)Cn1cc(C=C2C(=O)N(C)C(=O)N(C)C2=O)c2ccccc21 | -8% | x | 35% | 3% | -6% | -17%
[O-]C1=N/[N+](=C/c2ccc(Cl)cc2)CC1 | 11% | 8.9µM* | 26% | x | -10% | 4%
COc1ccc(OC)c(C(O)C(C)N)c1 (stereo unspecified) | 0% | -17%[59 µM] | 48% | -9% | -11% | 14%
CN1C(=O)/C(=C/C=C/c2ccco2)C(=O)NC1=S | 32µM* | 2.8µM* | 11µM* | x | u | 13µM*
COP(=S)(OC)Oc1ccc([N+](=O)[O-])cc1 | x | x | x | x | x | -3%
COc1cc(N)ccc1Cc1ccc(N)cc1OC | x | -20%[59 µM] | -14% | -16% | 79µM* | 10%
CCn1c(O)c(C(c2ccccn2)c2c(O)n(CC)c(=S)[nH]c2=O)c(=O)[nH]c1=S | 32µM* | u | 21% | -3% | 4µM* | 50µM*
CCn1ncc(-c2ccnc3cc(C(=O)O)nn23)c1C | 32µM* | u | 15% | 16µM* | 25µM* | u
Cc1cccc(CNCCc2c[nH]c3ccccc23)c1 | 40µM* | x | 13% | -4% | u | -19%
COc1ccccc1N1CCN(Cc2ccc(SC)cc2)CC1 | 50µM* | 10µM* | u | -10% | 28µM* | u
COc1cc(CC2C(=O)N(C)C(=O)N(C)C2=O)ccc1OCc1ccccc1 | -6% | -23%[59 µM] | 1% | -12% | -17% | -18%
COc1ccc(Nc2c(-c3cc(Br)ccc3O)nc3ncccn23)cc1OC | 14µM* | 10µM* | u | x | 20µM* | x
O=C1NC(=O)C2(Cc3ccccc3N3CCCC32)C(=O)N1 (stereo unspecified) | -23% | 50µM* | 17% | x | -19% | -17%
CCC1CO/C(=C(\C(Cl)=C(Cl)Cl)[N+](=O)[O-])N1Cc1ccc(Cl)nc1 (stereo unspecified) | 79µM* | u | 20% | x | -28% | 6%
CCC(C)N=Cc1c(O)n(-c2ccccc2)c(=O)[nH]c1=O (stereo unspecified) | 6% | 10µM* | -24% | x | -23% | -29%
CCCCCCCCCOc1ccc2[nH]cc(CCN)c2c1 | 35µM* | 16µM*! | x | x | x | 50µM*
Cc1ccccc1-n1c(C)cc(/C=C2/C(=O)NC(=O)N(Cc3ccco3)C2=O)c1C | u | u | -11% | -10% | 28µM* | -5%
COc1ccc(CN2CCN(c3ccccc3)CC2)c(C)c1C | 50µM* | 11µM* | u | x | 4µM* | u
Clc1ccc(N2CC3CCC(C2)N3)nn1 | x | 24µM* | x | x | x | x
CN(C)c1ccc(/C=C/C=C2/C(=O)NC(=O)N(c3ccccc3)C2=O)cc1 | 13µM* | 16µM* | 16µM* | u | u | 45µM*
CCCNc1nc(-c2cc(C(=O)Nc3ccccc3)on2)cc(C(C)C)n1 | x | x | 52% | x | -9% | x
Cc1c(C=C2C(=O)NC(=O)NC2=O)c(=O)n(-c2ccccc2)n1C | -14% | u | 18% | 12% | u | 3%
Cc1ccccc1-n1c(O)c(/C=N/NC(=O)c2ccncc2)c(=O)[nH]c1=O | u | -1% | 35% | -7% | 89µM* | 17%
